High-throughput results as filed in PubChem BioAssay.
The list is not random: actives were taken first. Their share in the collection is about 19%.
LASV entry inh = Lassa virus entry inhibition | Lassa virus pseudotype entry inhibition, cell reporter | Potency, µM (doses to about 37.9 µM), without a hit: at the top dose activity change, negative = inhibition, hits mostly inhibitors | 300,000 tested, 1.2% active; calls by dose curve; tested in HEK293 cells; note: potency is the fitted concentration of half-maximal effect; % is set by controls: 0 for no effect and ±100 for the full control effect; nearly all actives have a fitted effect of over 50% in size
MARV entry inh = inhibitors of Marburg virus binding or cell entry | Marburg virus pseudotyped entry inhibition, cell reporter | Potency, µM (titrated, usually from 37.8 µM), without a hit: at the highest dose activity change, negative = inhibition, hits mostly inhibitors | 300,000 tested, 1.8% active; calls by dose curve; tested in HEK293 cells; note: potency is the fitted concentration of half-maximal effect; % is set by controls: 0 for no effect and ±100 for the full control effect
Pf growth 48h = inhibits P. falciparum growth in the first generation, 48 h | P. falciparum luciferase growth in erythrocytes, 48 h | 310,000 tested, 5.9% active | Potency, µM (series often up to 28.7 µM), without a hit: at the highest dose activity change, negative = inhibition, usual class: inhibitors; note: potency is the fitted concentration of half-maximal effect; % is set by controls: 0 for no effect and ±100 for the full control effect
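Luciferase-expressing parasites in RBCs, 2% Hct / 0.1% parasitemia final; RPMI 1640 + 0.5% Albumax; 37 C, 5% CO2, one generation; luminescence read-out, lower signal = inhibition.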
Pf growth 96h = P. falciparum growth inhibition at 96 hour, primary screen for plastid delayed-death inhibitors | P. falciparum luciferase reporter growth, 96 h | Potency, µM (titrated, usually from 28.7 µM), without a hit: at the top dose activity change, negative = inhibition, most hits filed as inhibitors | 320,000 tested, 6.9% active; note: potency is the fitted concentration of half-maximal effect; % is set by controls: 0 for no effect and ±100 for the full control effect
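Compounds incubated with erythrocytes infected by luciferase-expressing P. falciparum (2% hematocrit, 0.05% parasitemia final) for 96 hours, 37 C in 5% CO2. Growth inhibition scored as decreased luciferase luminescence.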
CHX counter = counter-screen hit for Shiga toxin inhibitors, cycloheximide. 300,000 tested, 12% active. cell reporter, cycloheximide protein synthesis inhibition counterscreen. max response, %. AID 2314; in the data active = max response mostly above about 13%, no sharp cut-off; inactive = mostly below about 14%; note: read at 38.3 µM for the half of the compounds with a filed dose; 0% is about no effect
Shiga inhibitor = inhibitors of Shiga toxin in Vero cells; Vero cells, Shiga toxin protein synthesis inhibition reporter; inhibition, % at 38.7 µM; 290,000 tested, 9.2% active; AID 2315; in the data active = inhibition mostly above about 28%, no sharp cut-off; inactive = mostly below about 43%; note: 0% is about no effect
* = called active by the depositor; ? = inconclusive; . = no result given; [ ] = remark or other dose. Unless noted, calls come from the whole dose curve; as a rule, active = well fitted inhibition curve with a large enough effect; inconclusive = small, poorly fitted or top-dose-only effect, or another doubt; inactive = no such curve, though single readings can be large or run the other way.

SMILES	LASV entry inh	MARV entry inh	Pf growth 48h	Pf growth 96h	CHX counter	Shiga inhibitor
O=c1[nH]c(-c2ccccn2)nc(C(F)(F)F)c1Br	?	?	5.86µM*	7.38µM*	-3.1	15.3
Cc1ccc2nc(-c3ccccn3)[nH]c2c1	6.31µM*	?	176.0%	?	18.3*	14.5
COc1ccc(C(=O)c2c3ccccc3[n+]([O-])n2CCCN)cc1	.	.	?	-99.7%	.	.
COc1cccc(-c2nc(CS(=O)(=O)CC(=O)NCCc3cc(OC)ccc3OC)c(C)o2)c1	?	?	-28.5%	13.1µM*	0.3	-3.7
CCOC(=O)/C=C/C(=O)OCC(=O)Nc1c(Cl)cccc1Cl	-0.3%[46.1 µM]	?	13.1µM*	-28.7%	10.7	6.6
O=Nc1c2nc3ccccc3n(O)c-2c2ccccc12	.	0.0%	82.1%	?	72.9*	114.7*
Cc1nc(NC(=O)CSc2nnnn2Cc2ccccc2)sc1C	27.5%	-12.2%[46.1 µM]	10.2%	28.2%	27.8*	75.0*
COc1ccc2nc(C)cc(SCC(=O)OC(C)C)c2c1	6.1%	-18.2%	2.7%	100.9%	9.5	16.0
Cn1c(C2CCCCC2)nc2ccccc21	21.3%	?	-12.8%	?	16.2*	47.1
Cc1cccc(NC(=O)c2cc(=O)[nH]c3ccccc23)c1	.	.	-7.7%	?	1.2	-4.6
C=CCNC(=O)c1ccc2nc(Cc3ccc(OC)cc3)oc2c1	5.62µM*	?	.	.	.	.
CC(C)c1ccc(OCC(=O)N2CCCCCC2)c(Br)c1	13.3%[46.1 µM]	?	46.1%	8.0%	24.6*	79.8*
COc1ccc(-c2cc(C(=O)Nc3ccc(S(=O)(=O)Nc4onc(C)c4C)cc3)c3ccccc3n2)cc1	.	.	11.7µM*	?	-3.4	2.0
O=C(NCc1cccc(F)c1)C1=Cc2cc(Br)ccc2OC1	-22.9%[46.1 µM]	.	.	.	.	.
CC1Cc2ccccc2N1c1nc(C2CC2)nc2c1nnn2Cc1ccccc1 (stereo not drawn)	-8.4%	0.2%	-2.6%	-5.2%	-3.7	-3.1
CCOC(=O)N1CCC(NC(=O)c2cc3c(-c4ccccc4F)nn(C)c3s2)CC1	.	.	.	?	-4.8	-15.4
Cn1cccc1/C=N/NC(=O)Cc1cccs1	17.2%	-4.3%[14.2 µM]	42.3%	21.6%	10.8	49.4*
COc1cc(C2C(C(C)=O)=C(C)Nc3ncnn32)ccc1O (stereo not drawn)	-11.5%	?	-15.9%	60.9%	-3.4	-7.8
CCOC(=O)[C@@H](C)N(Cc1ccc(OC)cc1)S(=O)(=O)N(Cc1ccccc1)[C@H](C(=O)OC)C(C)C	.	-0.1%	10.4µM*	?	.	.
COc1ccc(/C=C(\NC(=O)c2cccs2)C(=O)NCc2ccco2)cc1OC	4.6%	-14.4%	-15.0%	-19.1%	1.6	6.4
CCOCCOC(=O)c1[nH]c2c(c1C)C(=O)CC(c1ccc(N(C)C)cc1)C2 (stereo not drawn)	.	.	?	10.5%	6.9	18.4
CCN(CCn1cccn1)C(=O)c1ccc2nc(Cc3ccc(OC)cc3)oc2c1	.	.	32.2%	?	23.1*	56.0
Cc1nc(-c2cc(-c3ccc(Cl)cc3)no2)cs1	.	.	284.6%	366.2%	52.3*	83.2*
O=C(NCc1ccccn1)c1ccc(Cl)cc1Cl	-14.9%[14.3 µM]	13.4%	36.5%	.	28.4*	50.8*
COc1ccc(S(=O)(=O)CCC(=O)NCCc2ccc(Cl)cc2)cc1	-0.7%	24.1%	.	?	-3.7	-10.0
SMILES	LASV entry inh	MARV entry inh	Pf growth 48h	Pf growth 96h	CHX counter	Shiga inhibitor
COc1cccc(COC(=O)Cc2ccc(S(=O)(=O)N3CCOCC3)s2)c1OC	.	.	?	-1.5%	.	.
Cc1nc(-c2cc(-c3nc(-c4cc(C(F)(F)F)cc(C(F)(F)F)c4)no3)no2)cs1	.	0.6%	23.5%	31.3%	-2.0	6.7
COc1ccccc1/C=C1\SC(=S)N(CCC(=O)Nc2cccc(O)c2)C1=O	.	.	?	259.9%	17.4*	26.8*
CC(C)(C)OC(=O)CNC(=O)c1[nH]cnc1C(=O)NC1CCN(C(=O)OC(C)(C)C)CC1	.	.	?	?	-5.0	-12.7
CN1CCC(N(C)S(=O)(=O)c2ccc(NC(=O)COc3ccc([N+](=O)[O-])cc3)cc2)CC1	0.5%[46.1 µM]	-27.4%	?	?	.	.
COc1ccc(OCc2cc(/C=N\NC(=O)c3ccccc3)ccc2OC)cc1	?	?	-26.6%	?	32.8*	72.2*
O=C(Cc1ccccc1)NNC(=O)c1ccccc1C(=O)O	?	12.5%[46.1 µM]	52.2%	92.1%	14.9*	26.9
Cc1nc(N2CCN(c3ccccn3)CC2)c2c(C)c(C(=O)Nc3ccc(F)cc3F)sc2n1	-18.5%	-22.1%[46.1 µM]	8.28µM*	-15.2%	16.1	15.1
Cc1ccc(-c2nnn(CC(=O)N(CCO)C(C(=O)NC3CCCC3)c3ccc(F)cc3)n2)o1 (stereo not drawn)	1.9%	1.2%[46.1 µM]	0.0%	29.7%	-4.1	-3.4
COc1ccc(Cl)cc1NC(=O)CSc1nccn1Cc1ccco1	-4.3%[46.1 µM]	.	.	.	.	.
COC(=O)c1cc(NC(=O)Nc2cccc(Cl)c2)ccc1Cl	?	?	9.28µM*	14.7µM*	21.8*	73.1
Cc1cnc(SCc2ccc(Cl)cc2Cl)[nH]c1=O	.	.	32.6%	30.9%	-2.7	-9.1
COCCNC(=O)c1onc(CSc2ccc(F)c(F)c2)c1C(=O)O	.	.	?	-16.5%	0.1	-1.3
Cc1ccc(S(=O)(=O)Nc2ccc3c(c2)OCCO3)cc1	?	-25.1%[46.1 µM]	-1.9%	7.4%	6.2	8.2
COc1cccc(CC(=O)N2CCc3nc(-c4ccccc4)c4c(c3C2)CO[C@@H](C)C4)c1	.	-3.2%[14.2 µM]	.	.	.	.
O=C(c1ccccc1)N(C(=O)c1ccccc1)c1ncnc2c1C(c1ccccc1)c1c(ccc3ccccc13)O2 (stereo not drawn)	.	.	?	27.0%	.	.
CSCC[C@H](N)C(=O)N1CCC(C(=O)N[C@@H](Cc2c[nH]c3ccccc23)C(=O)O)CC1	.	0.1%	-0.2%	0.7%	-1.0	-13.7
CCn1c(=O)n(CC)c2cc(N3CCCC3)c(NC(=O)c3cccc(Cl)c3)cc21	.	.	?	11.7µM*	-5.2	16.8
O=C(c1cc([N+](=O)[O-])cc([N+](=O)[O-])c1)N(Cc1nnc(-c2ccccc2Cl)o1)C1CC1	-27.8%	?	?	11.7µM*	8.7	6.0
COc1ccccc1NC(=O)Cn1c(C)cc(=O)c2cccc(OC)c21	-19.2%	?	?	?	-3.4	-3.3
CC(=N/O)/C(=N\O)c1ccc(C)o1	-2.8%	-1.3%[46.1 µM]	8.2%	77.4%	-3.0	-5.0
O=C(COC(=O)c1ccc(Cl)s1)c1ccc[nH]1	?	2.7%[46.1 µM]	-4.3%	32.8%	26.6*	73.2*
COc1ccc(C2=NOC(C(=O)Nc3ccc(C(C)=O)cc3)C2)cc1OC (stereo not drawn)	2.4%	6.1%	-13.5%	137.0%	29.1*	74.8*
O=C(NCC1CCCO1)c1cc(-c2ccccc2)on1 (stereo not drawn)	-13.6%	4.9%	202.7%	25.9%	40.1*	128.6*
